Compound activity (PubChem)
CFTR F508del cor: F508del CFTR correction, initial screen, CFBE line, single point. CFBE cells, YFP halide quenching; stimulated with forskolin plus potentiator P3; % fluorescence drop versus neutral controls. activity (quench increase), % at 7.58 µM. 0.36% of 350,000 active;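 active = mean added fluorescence quench of at least 8% versus neutral control, with both replicates also reaching 8%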;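 note: cells transiently co-express mutant CFTR-F508del with the halide-sensitive YFP; corrector assay measuring rescue of mutant channel to the surface after 24 h compound exposure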
RAD54 branch: inhibitors of human RAD54 branch migration, primary screen, biochemical, fluorescence, single point. RAD54 Holliday junction branch migration, FAM/BHQ fluorescence. 0.14% of 360,000 active. inhibition, % at 10.4 µM;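 active = mean normalized replicate activity at least 40 and at least half of replicates scoring 40 or more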;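 note: 0% = median of neutral control wells and 100% = median of positive control wells; inhibitors cause a drop in the FAM fluorescence signal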
Target sequence (Q92698 whole entry, looked up): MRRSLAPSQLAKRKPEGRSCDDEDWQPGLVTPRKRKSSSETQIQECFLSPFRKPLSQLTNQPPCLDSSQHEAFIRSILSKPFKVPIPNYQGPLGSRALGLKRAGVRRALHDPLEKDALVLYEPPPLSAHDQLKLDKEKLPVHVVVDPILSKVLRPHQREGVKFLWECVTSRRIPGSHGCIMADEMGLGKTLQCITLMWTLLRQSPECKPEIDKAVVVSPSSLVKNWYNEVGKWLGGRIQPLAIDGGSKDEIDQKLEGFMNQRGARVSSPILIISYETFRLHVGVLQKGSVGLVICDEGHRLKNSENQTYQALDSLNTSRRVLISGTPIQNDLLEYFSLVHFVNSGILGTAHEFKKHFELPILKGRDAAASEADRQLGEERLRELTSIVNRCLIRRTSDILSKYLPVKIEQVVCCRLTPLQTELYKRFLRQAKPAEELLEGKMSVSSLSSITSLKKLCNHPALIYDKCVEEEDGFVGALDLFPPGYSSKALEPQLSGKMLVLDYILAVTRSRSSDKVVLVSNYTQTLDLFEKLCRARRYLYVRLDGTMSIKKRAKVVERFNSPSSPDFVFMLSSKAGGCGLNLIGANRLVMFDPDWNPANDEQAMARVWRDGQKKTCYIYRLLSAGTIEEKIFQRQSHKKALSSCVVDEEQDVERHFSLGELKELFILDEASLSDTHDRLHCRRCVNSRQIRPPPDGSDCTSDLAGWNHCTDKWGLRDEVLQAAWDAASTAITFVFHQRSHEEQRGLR
EWS-Fli block: EWS/Fli-driven NR0B1 reporter inhibitors, primary screen, A673 cells, NR0B1 luciferase, luminescence, MLPCN library; viability-normalised; inhibition, % at 12.6 µM; 0.67% of 350,000 active; AID 651661, 2012;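 active = mean inhibition of at least 50% after viability correction, with every replicate also passing that limit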;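 note: firefly luciferase signal divided by Alamar Blue viability fluorescence both relative to DMSO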
RAD52 inh: RAD52 DNA annealing inhibitors, primary screen, biochemical, FRET, single point, set 2; inhibition, % at 18.7 µM; recombinant RAD52 DNA annealing, FRET fluorescence; 0.46% of 360,000 active; AID 651710, 2012; DNA repair protein RAD52 homolog (Homo sapiens), P43351;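 active = every replicate showing at least 50% inhibition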
INS-1E GSIS act: GLuc luminescence reporter in INS-1E cells, primary screen for activators of glucose-dependent secretion of insulin; 0.61% of 370,000 active; AID 743287, 2014; INS-1E GLuc reporter insulin secretion, 2-3 h; activation, % at 16.6 µM;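 active = lowest replicate activation of at least 40%, so every replicate reaches that level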;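 note: 0% = median of neutral control wells and 100% = median of IBMX positive control wells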
LGR2 antag: inhibitors of bursicon-induced LGR2 CRE-luciferase signal, primary screen, cell-based, HEK293, CRE-luciferase reporter, bursicon stimulation; Drosophila bursicon receptor LGR2 (rickets); bursicon-stimulated, 4 h; inhibition, % at 9.99 µM; 0.35% of 380,000 active;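 active = drop in luminescence signal, shown as inhibition above about 50% in the replicate tests, limit read from the data, passing the limit was not always enough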;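 note: agonist challenge used bursicon conditioned medium at about half maximal strength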
Starred values were filed as active, the others as inactive; ? = inconclusive; . = no result shown. Shown are actives, neighbours in structure and some others; about 1.8% of the full set was active somewhere.

SMILES	CFTR F508del cor	RAD54 branch	EWS-Fli block	RAD52 inh	INS-1E GSIS act	LGR2 antag
CCOc1ccc(/C=C/C(=O)Nc2ccc(C(N)=O)cc2)cc1OC	.	.	.	.	15.9	-1.6
COCCCNC(=O)c1cc(Nc2ccc(OC)cc2OC)nc2ccccc12	-1.9	4.7	3.8	-1.1	-7.4	2.7
O=C(/C=C/c1ccc([N+](=O)[O-])cc1)Nc1ncc([N+](=O)[O-])s1	-6.7	0.1	24.9	-7.6	-46.6	94.4*
Cc1noc(C)c1COc1ccccc1C(=O)N1CCN(c2cccc(C(F)(F)F)c2)CC1	-4.7	-14.0	64.1*	-5.8	-61.4	5.4
Cc1cc(C(F)(F)F)c(C#N)c(SCC(=O)Nc2nc3cc(Br)ccc3s2)n1	5.4	.	-10.6	-153.1	-3.3	-31.0
COC(=O)C1=C(C)NC(c2c(O)ccc3ccccc23)C(C(=O)OC)=C1C (centres undefined)	.	.	.	.	53.5*	-7.8
COc1ccccc1NC(=O)C12CC3CC(C1)CC(c1ccc(C)cc1)(C3)C2	.	3.6	.	.	.	.
COc1cc2nc(N(CCCN(C)C)C(=O)c3ccc(S(=O)(=O)N4CCc5ccccc5C4)cc3)sc2cc1OC	-1.1	14.1	8.4	49.5	3.9	-1.3
CCOc1ncccc1C(=O)OCC(=O)NCCc1ccccc1	.	5.5	.	.	1.3	7.9
Cn1c(=O)c2c(nc3n2CCCN3CCc2ccccc2)n(C)c1=O	0.6	-6.9	2.0	2.0	47.5*	8.9
CCOc1ccc(N=Cc2c(C)[nH]n(-c3nc4ccccc4[nH]3)c2=O)cc1	.	.	0.2	-4.2	26.7	63.1*
CCN1CCC(=NNC(=O)c2ccco2)CC1	.	4.2	.	.	.	.
COc1ccc(-c2ccncc2)cc1OC	4.3	8.7	-0.1	-7.1	107.4*	-20.5
COc1ccc(CN(C)C[C@@H]2Oc3ccc(NC(=O)Nc4ccc5c(c4)OCO5)cc3C(=O)N([C@@H](C)CO)C[C@@H]2C)cc1	0.2	9.2	-18.7	-7.7	-13.3	5.3
C[C@@H]1CCCCO[C@H](CN(C)Cc2ccc(C(=O)O)cc2)[C@H](C)CN([C@H](C)CO)C(=O)c2cc(NC(=O)c3ccncc3)ccc2O1	2.5	4.5	-1.9	103.0*	11.5	1.5
Cc1ccc(CNC(=O)C2CC(c3ccccc3C(F)(F)F)=NO2)o1 (centres undefined)	-2.5	0.8	-0.2	-25.5	.	7.4
N#Cc1ccc(C#Cc2ccc3oc4ccccc4c(=O)c3c2)cc1	2.4	-1.4	-26.6	-10.6	-4.9	-0.2
Cc1ccsc1/C=C1\SC(=S)N(CC2CCCO2)C1=O (centres undefined)	1.6	.	-78.9	-27.8	-7.7	-92.8
C[C@@H]1CN([C@H](C)CO)C(=O)c2cc(NC(=O)Nc3ccc(C(F)(F)F)cc3)ccc2O[C@@H](C)CCCCO[C@H]1CN(C)Cc1ccccc1	3.9	9.4	76.6*	-3.2	-20.1	9.0
CCOc1ncccc1C(=O)Nc1ccccc1F	-1.1	-1.5	11.7	-9.0	76.6*	7.1
COc1cc(-c2noc(C)c2/C=C/c2ccc(OC(C)=O)cc2)cc(OC)c1OC	3.0	-9.5	63.8*	-13.7	.	-0.6
O=[N+]([O-])c1cc([N+](=O)[O-])c2cc3ccccc3nc2c1	-1.4	8.7	72.0*	-16.5	-4.0	10.8
O=C(NC1CCCCC1)C(c1ccccc1F)n1c(=O)c(-c2ccco2)nc2ccccc21 (centres undefined)	-2.4	.	-7.1	-51.2	-15.4	-1.4
O=c1cnc2ccccc2n1Cc1ccc(Br)cc1	0.5	13.9	-89.3	-9.7	55.4	-26.1
S=C(NCc1ccccc1)Nc1ccc2cn[nH]c2c1	-1.4	-7.0	-7.8	-7.6	40.1*	-6.6
SMILES	CFTR F508del cor	RAD54 branch	EWS-Fli block	RAD52 inh	INS-1E GSIS act	LGR2 antag
Cc1ccc(/C=N/NC(=O)c2ccc3ccccc3c2)s1	10.8*	-6.7	28.7	-19.3	8.2	-34.0
O=c1n(-c2ccc(Br)cc2)cnn1-c1ncccc1[N+](=O)[O-]	-1.3	.	-66.9	-0.9	6.8	-49.6
O=C(c1ccco1)N1CCN(C(=O)c2ccco2)C1=S	2.1	.	-9.1	-3.8	.	83.0*
Cc1cnc(C(=O)OC(C)C(=O)NCc2ccccc2)cn1 (centres undefined)	-3.9	-3.7	2.6	-0.2	59.1*	-9.7
CCc1onc(C)c1C(=O)Nc1ccc(N2CCOCC2)cc1	-1.1	5.9	-12.5	1.6	41.5*	6.2
O=C(Nc1ccc(F)cc1)Nc1ccc(N2CCOCC2)c2nonc12	11.4*	.	-148.3	-5.7	0.7	.
Cc1ccc(Oc2ccc(-c3nc(N)nc(N)n3)cc2)cc1	.	-0.6	.	.	.	.
COc1cc(/C=N/NC(=S)Nc2cccc(C(=O)O)c2)ccc1O	.	-7.9	81.4*	-8.6	1.4	91.2*
N#C[C@H]1[C@@H](c2ccccc2-c2ccccc2)[C@@H](CO)N1C(=O)Cc1ccccc1	0.8	.	3.1	-1.0	-14.6	6.5
COc1ccc(NC(=O)N2CCCCN3[C@@H](CO)[C@@H](c4ccc(C5=CCCC5)cc4)[C@@H]3C2)cc1	-3.8	-13.2	4.3	53.8*	.	.
Nc1nc2ccccc2n1C(=O)c1ccccc1	0.1	.	61.0*	-12.8	9.1	32.6
C(=N\Nc1nc2ccccc2[nH]1)/c1ccc2c(c1)OCCO2	1.4	11.1	12.7	-14.9	-27.7	25.9
O=[N+]([O-])c1ccc(Sc2ccncn2)c([N+](=O)[O-])c1	4.2	-3.9	32.8	-8.4	84.1*	?
CCOc1ncccc1C(=O)Nc1cccc(S(=O)(=O)NC2=NCCC2)c1	7.4	-1.0	-2.7	5.3	54.6*	-25.4
O=C(CN1CCC(NC(=O)C2CCCCC2)CC1)Nc1ccccc1	3.9	11.7	0.1	-6.8	2.2	9.5
CCOC(=O)N1CCN(C(=O)C2CCC(=O)N(CCCN3CCCC3=O)C2)CC1 (centres undefined)	8.5*	12.3	.	-14.6	-6.8	-0.6
COC(=O)c1ccc2nc(-c3ccc4c(c3)OCO4)cn2c1	-3.0	-0.2	2.1	-12.3	2.7	82.9*
O=C(N/N=C/c1ccccn1)c1cc(-c2ccc(Br)s2)[nH]n1	-0.1	-8.1	3.1	-4.6	5.9	24.4
C[C@H]1CN([C@@H](C)CO)C(=O)c2c(c3ccccc3n2C)-c2ccccc2CO[C@H]1CN(C)C(=O)c1ccccc1	-1.4	-5.0	-2.2	22.4	-8.7	16.9
